From PMC5540273 (PLoS ONE, 2017)

Tested on: PRKX
Conditions: concentration: 1 μM, replicates: in singlicate; n = 1
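Also: KINOMEscan kinase panel screen.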

SMILES	%Inh [%]
COc1ccc(Nc2nccc(N3CCC(NC(=O)C(C)c4ccc(Cl)cc4)CC3)n2)cc1 (stereo not drawn) [GSK1379812]	8
CC(=O)c1c(C)c2cnc(Nc3ccc(N4CCNCC4)cn3)nc2n(C2CCCC2)c1=O	0
Nc1nccc(-c2c(-c3ccc(F)cc3)ncn2C2CCN(Cc3ccccc3)CC2)n1 [SB-219980]	0
Fc1ccc(-c2nc3n(c2-c2ccncc2)CCS3)cc1 [GI98581]	15
COc1cccc(CNC(=O)NC2CCN(c3ccnc(Nc4ccc(F)cc4)n3)C2)c1 (stereo not drawn) [GSK1379723]	6
c1ccc(-c2ccnc3[nH]ccc23)cc1 [SB-693578]	0
Cc1ccc(NC(=O)c2ccc(Cl)cc2)cc1-c1ccc(C(=O)Nc2ccncc2)cc1 [GSK1398467]	23
CNCc1ccc2nc(NC(=O)c3ccc(C(C)(C)C)cc3)cn2c1	9
COc1ccc(-c2coc3ccc(-c4nnc(C)o4)cc23)cc1	0
O=C(Nc1n[nH]c2nc(-c3ccco3)c(Br)cc12)C1CCN(Cc2ccccc2)C1.O=C(O)[C@H](O)[C@@H](O)C(=O)O (stereo not drawn) [SB-742034]	0
Cc1c(Cn2c(C)c(C)n3c(=O)cc(N4CCOCC4)nc23)cccc1C(F)(F)F [GSK2328680]	0
COC(=O)C(NC(=O)NC1CCN(c2ccnc(Nc3ccc(F)cc3)n2)C1)c1ccccc1 (stereo not drawn) [GSK1379712]	12
Cc1ccc(NC(=O)Nc2ccc(Cl)cc2)cc1-c1ccc(C(=O)Nc2ccncc2)cc1 [GSK1398472]	24
Cc1ccc(-c2nc(Nc3ccncc3)c3ccccc3n2)s1 [GSK189015]	19
CC(C)c1cc(-c2ccc3c(N)n[nH]c3c2)nc(N)n1 [GSK2250882]	25
CC(=O)c1cccc(NC(=O)NC2CCN(c3ccnc(Nc4ccc(F)cc4)n3)C2)c1 (stereo not drawn) [GSK1379710]	32
Cc1ccccc1Cn1ccn2c(=O)cc(N3CCOCC3)nc12 [GSK2269905]	0
CNc1nc(-c2ccc3c(N)n[nH]c3c2)cc(N2C[C@@H](C(=O)Nc3ccccc3)CC[C@H]2C)n1 [GSK2298859]	97

SMILES	%Inh [%]
Fc1ccc(-c2nc[nH]c2-c2ccncc2)cc1 [SB-217360]	0
Cc1cccc2c(-c3ccncn3)c(-c3ccc(F)cc3)nn12 [GW515532]	5
COc1ccc(Nc2nccc(NCCNC(=O)Nc3cc(C)ccc3C)n2)cc1 [GSK1379899]	5
CS(=O)(=O)CCNCc1nc(-c2ccc3ncnc(Nc4ccc(OCc5ccccc5)c(Cl)c4)c3c2)cs1.Cl [GW582764]	0
NS(=O)(=O)c1cccc(N/C=C2\C(=O)Nc3ccc(S(=O)(=O)Cc4c(Cl)cccc4Cl)cc32)c1 [GSK398099]	12
CC(=O)c1c(C)c2cnc(Nc3ccn(C)n3)nc2n(C2CCCC2)c1=O	0
Cn1cncc1-c1cc2c(Nc3ccc(OCc4ccccc4)cc3)ncnc2cn1 [GW281179]	15
COc1ccc(CSc2nnc(-c3ccc4c(c3)CCO4)o2)cc1	0
CN1c2ccc(-c3ccc(C(N)=O)cc3)cc2-c2[nH]ncc2S1(=O)=O	0
CC(C)c1ccc(O)cc1Nc1ccnc2ccc(C(F)(F)F)cc12 [GW482059]	0
O=C(Nc1n[nH]c2nc(-c3cccs3)c(Br)cc12)C1CCCC1 [SB-743341]	0
CS(=O)(=O)CCNCc1nc(-c2ccc3ncnc(Nc4ccc5c(cnn5Cc5ccccc5)c4)c3c2)cs1.Cl.Cl [GW569716]	0
Cl.Cl.Cl.N#Cc1ccc(CCNc2nccc(-c3cccc(CN4CCNCC4)c3)n2)cc1 [GSK2137462]	4
Fc1ccc(-c2nn3cccc(F)c3c2-c2ccncc2)cc1 [GW475620]	4
COc1ccc(CSc2nnc(-c3ccc4ncsc4c3)o2)cc1C(F)(F)F	0
Cc1ccc(NC(=O)Nc2ccccc2F)cc1-c1ccc(C(=O)Nc2ccncc2)cc1 [GSK1398477]	49
O=C1NC(=O)C(c2ccc(Cl)cc2)=C1Nc1cccc(Cl)c1 [SB-317651]	0
CNc1nc(-c2ccc3c(N)n[nH]c3c2)cc(N2C[C@@H](C(=O)NC3CCCCC3)OC[C@H]2C)n1 [GSK2375584]	61

Tested on: PRP4
Conditions: concentration: 1 μM, replicates: in singlicate; n = 1

SMILES	%Inh [%]
COc1ccc(Nc2nccc(N3CCC(NC(=O)C(C)c4ccc(Cl)cc4)CC3)n2)cc1 (stereo not drawn) [GSK1379812]	18
CC(=O)c1c(C)c2cnc(Nc3ccc(N4CCNCC4)cn3)nc2n(C2CCCC2)c1=O	0
Nc1nccc(-c2c(-c3ccc(F)cc3)ncn2C2CCN(Cc3ccccc3)CC2)n1 [SB-219980]	0
Fc1ccc(-c2nc3n(c2-c2ccncc2)CCS3)cc1 [GI98581]	0
COc1cccc(CNC(=O)NC2CCN(c3ccnc(Nc4ccc(F)cc4)n3)C2)c1 (stereo not drawn) [GSK1379723]	7
c1ccc(-c2ccnc3[nH]ccc23)cc1 [SB-693578]	44
Cc1ccc(NC(=O)c2ccc(Cl)cc2)cc1-c1ccc(C(=O)Nc2ccncc2)cc1 [GSK1398467]	46
CNCc1ccc2nc(NC(=O)c3ccc(C(C)(C)C)cc3)cn2c1	36
COc1ccc(-c2coc3ccc(-c4nnc(C)o4)cc23)cc1	17
O=C(Nc1n[nH]c2nc(-c3ccco3)c(Br)cc12)C1CCN(Cc2ccccc2)C1.O=C(O)[C@H](O)[C@@H](O)C(=O)O (stereo not drawn) [SB-742034]	0
Cc1c(Cn2c(C)c(C)n3c(=O)cc(N4CCOCC4)nc23)cccc1C(F)(F)F [GSK2328680]	23
COC(=O)C(NC(=O)NC1CCN(c2ccnc(Nc3ccc(F)cc3)n2)C1)c1ccccc1 (stereo not drawn) [GSK1379712]	33
Cc1ccc(NC(=O)Nc2ccc(Cl)cc2)cc1-c1ccc(C(=O)Nc2ccncc2)cc1 [GSK1398472]	21
Cc1ccc(-c2nc(Nc3ccncc3)c3ccccc3n2)s1 [GSK189015]	0
CC(C)c1cc(-c2ccc3c(N)n[nH]c3c2)nc(N)n1 [GSK2250882]	4
CC(=O)c1cccc(NC(=O)NC2CCN(c3ccnc(Nc4ccc(F)cc4)n3)C2)c1 (stereo not drawn) [GSK1379710]	55
Cc1ccccc1Cn1ccn2c(=O)cc(N3CCOCC3)nc12 [GSK2269905]	14
CNc1nc(-c2ccc3c(N)n[nH]c3c2)cc(N2C[C@@H](C(=O)Nc3ccccc3)CC[C@H]2C)n1 [GSK2298859]	11

SMILES	%Inh [%]
Fc1ccc(-c2nc[nH]c2-c2ccncc2)cc1 [SB-217360]	0
Cc1cccc2c(-c3ccncn3)c(-c3ccc(F)cc3)nn12 [GW515532]	10
COc1ccc(Nc2nccc(NCCNC(=O)Nc3cc(C)ccc3C)n2)cc1 [GSK1379899]	6
CS(=O)(=O)CCNCc1nc(-c2ccc3ncnc(Nc4ccc(OCc5ccccc5)c(Cl)c4)c3c2)cs1.Cl [GW582764]	51
NS(=O)(=O)c1cccc(N/C=C2\C(=O)Nc3ccc(S(=O)(=O)Cc4c(Cl)cccc4Cl)cc32)c1 [GSK398099]	19
CC(=O)c1c(C)c2cnc(Nc3ccn(C)n3)nc2n(C2CCCC2)c1=O	0
Cn1cncc1-c1cc2c(Nc3ccc(OCc4ccccc4)cc3)ncnc2cn1 [GW281179]	23
COc1ccc(CSc2nnc(-c3ccc4c(c3)CCO4)o2)cc1	16
CN1c2ccc(-c3ccc(C(N)=O)cc3)cc2-c2[nH]ncc2S1(=O)=O	12
CC(C)c1ccc(O)cc1Nc1ccnc2ccc(C(F)(F)F)cc12 [GW482059]	14
O=C(Nc1n[nH]c2nc(-c3cccs3)c(Br)cc12)C1CCCC1 [SB-743341]	15
CS(=O)(=O)CCNCc1nc(-c2ccc3ncnc(Nc4ccc5c(cnn5Cc5ccccc5)c4)c3c2)cs1.Cl.Cl [GW569716]	49
Cl.Cl.Cl.N#Cc1ccc(CCNc2nccc(-c3cccc(CN4CCNCC4)c3)n2)cc1 [GSK2137462]	0
Fc1ccc(-c2nn3cccc(F)c3c2-c2ccncc2)cc1 [GW475620]	29
COc1ccc(CSc2nnc(-c3ccc4ncsc4c3)o2)cc1C(F)(F)F	20
Cc1ccc(NC(=O)Nc2ccccc2F)cc1-c1ccc(C(=O)Nc2ccncc2)cc1 [GSK1398477]	2
O=C1NC(=O)C(c2ccc(Cl)cc2)=C1Nc1cccc(Cl)c1 [SB-317651]	0
CNc1nc(-c2ccc3c(N)n[nH]c3c2)cc(N2C[C@@H](C(=O)NC3CCCCC3)OC[C@H]2C)n1 [GSK2375584]	16
